# Sampled rows, rich in hits. Any-hit rate of the full collection: about 2.6%.
# TWEAK Fn14 block = inhibitors of TWEAK-Fn14 interaction signaling; TWEAK-stimulated Fn14 reporter cells, luciferase luminescence, 8 h; inhibition, % at 10 µM; 360,000 compounds, 2% hits; AID 1159606; in the data active = inhibition above about 50%
# TROY NFkB inh = TROY signaling inhibition. inhibition, % at 10 µM. Q293 LMP1-TROYcd NF-kB luciferase reporter, 4 h. 360,000 compounds, 0.98% hits;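 active = compounds whose plate-normalised and pattern-corrected inhibition of the luciferase reporter signal at the single screening dose is 50% or more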
# aDG glyco up = alpha-DG glycosylation activation; Pro5-aDG cells, alpha-DG glycosylation AlphaScreen (IIH6); 0% Pro5, 100% B10-LARGE cell signal; activation, % at 10 µM; 360,000 compounds, 0.22% hits;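 active = activation of at least 8% versus controls, or a plate z-score of at least 8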;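 note: Pro5 are CHO cells carrying HIG-tagged alpha-DG that lacks glycosylation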
# LGR2 inh = inhibitors of bursicon-induced Drosophila LGR2 receptor cAMP signaling. HEK293 LGR2, CRE-luciferase, bursicon-stimulated, 4 h. inhibition, % at 9.99 µM. 380,000 compounds, 0.35% hits;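 active = drop in luminescence signal, shown as inhibition above about 50% in the replicate tests, limit read from the data, passing the limit was not always enough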;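 note: agonist challenge used bursicon conditioned medium at about half maximal strength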
# EBV LMP1 NFkB = reduces LMP1-driven NF-kappaB luciferase signal; AID 504558; inhibition, % at 12.5 µM; LMP1-induced NF-kappaB luciferase reporter cells, luminescence; 350,000 compounds, 0.69% hits; in the data active = inhibition above about 41%;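 note: 0% = neutral control wells and 100% = reference inhibitor control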
# HSP90 refold inh = inhibitors of HSP90 luciferase refolding in rabbit reticulocyte lysate; luciferase refolding luminescence, 3 h; inhibition, % at 5.6 µM; 290,000 compounds, 0.91% hits;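 active = inhibition above the screen-wide mean plus 3 SD, computed separately per campaign, cut at about 16% in these data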;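 note: 0% = DMSO wells and 100% = 60 µM geldanamycin wells; inhibitors lower the luminescence because luciferase stays unfolded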
# HSP90 confirm = confirmation of HSP90 inhibitors | shares compounds with HSP90 refold inh | rabbit reticulocyte lysate, luciferase refolding luminescence, 3 h | inhibition, % at 5.9 µM | 2,300 compounds, 64% hits | AID 1846; in the data active = inhibition above about 18%;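 note: 0% = vehicle wells and 100% = reference inhibitor wells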
# luciferase ctr = counter-screen for HSP90 inhibitors: inhibitors of firefly luciferase | purified native firefly luciferase, luminescence | shares compounds with HSP90 refold inh | inhibition, % at 5.9 µM | AID 1847 | 2,300 compounds, 48% hits;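 active = inhibition above the mean inhibition of all tested sample wells plus 3 SD, cut at about 10% in these data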;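 note: 0% = DMSO with luciferase and 100% = wells lacking luciferase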
# Target sequence (P08659 whole entry, looked up): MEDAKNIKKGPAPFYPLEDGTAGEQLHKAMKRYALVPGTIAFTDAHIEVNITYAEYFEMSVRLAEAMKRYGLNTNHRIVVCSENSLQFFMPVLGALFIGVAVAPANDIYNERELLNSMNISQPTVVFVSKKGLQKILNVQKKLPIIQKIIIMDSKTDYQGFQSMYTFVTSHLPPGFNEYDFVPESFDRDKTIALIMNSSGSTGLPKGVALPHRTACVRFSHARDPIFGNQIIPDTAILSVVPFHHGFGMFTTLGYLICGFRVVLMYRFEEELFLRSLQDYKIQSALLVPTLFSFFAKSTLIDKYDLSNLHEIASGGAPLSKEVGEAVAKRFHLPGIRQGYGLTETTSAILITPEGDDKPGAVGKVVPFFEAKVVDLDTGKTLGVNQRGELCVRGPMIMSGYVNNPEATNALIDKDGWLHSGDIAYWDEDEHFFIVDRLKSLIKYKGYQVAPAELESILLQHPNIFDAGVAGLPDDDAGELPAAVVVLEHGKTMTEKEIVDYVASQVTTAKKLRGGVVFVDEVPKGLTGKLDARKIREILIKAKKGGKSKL
# * = called active by the depositor; ? = inconclusive; · = not tested or not shown.
SMILES,TWEAK Fn14 block,TROY NFkB inh,aDG glyco up,LGR2 inh,EBV LMP1 NFkB,HSP90 refold inh,HSP90 confirm,luciferase ctr
Fc1cccc(Cl)c1C1Nc2cccc3cccc(c23)N1,27,6,0,-2,-4,19*,-2,-5
COc1cccc(/C=C/c2ccccn2)c1O,10,-36,0,-62,-11,17*,17*,9.9*
COCC(=O)Nc1ccc2c(c1)OC[C@@H](C)N(C(=O)COC)C[C@H](C)[C@H](OC)CN(C)C2=O,·,·,·,12,·,·,·,·
COc1ccc(S(=O)(=O)N(C)C[C@@H]2OCCCC[C@@H](C)Oc3ccc(NC(=O)NC(C)C)cc3C(=O)N([C@H](C)CO)C[C@H]2C)cc1,·,·,·,9,·,·,·,·
COCC(=O)Nc1ncc(S(=O)(=O)c2ccc([N+](=O)[O-])cc2)s1,13,7,0,-1,-1,-2,·,·
Cc1ccc(Nc2nc(-c3sc(N)nc3C)cs2)cc1,-24,-28,0,-22,-55,39*,-2,-18
O=C(NC1CCCCC1)NC1(C(=O)NCCCN2CCOCC2)CCCCC1,-18,-2,0,·,11,27*,-1,-3
O=C(Nc1ccc(Cl)cc1)Nc1ccccc1C(=O)O,49,47,-1,?,19,27*,46*,43*
CCc1ccc(C2=NN(C(=O)OC)C(O)(C(F)(F)F)C2)cc1 (configuration not stated),30,23,0,-19,14,40*,64*,49*
N#Cc1nc(-c2cccc3ccccc23)oc1N1CCCCC1,-57,-50,0,·,-30,21*,0,-12
COc1ccc(-c2cc3nc(C)cc(N)n3n2)cc1,60*,10,0,·,40,42*,61*,41*
CCN1CCN(C(c2ccccn2)c2c(NC(=O)c3ccccc3)sc(C)c2C)CC1 (configuration not stated),18,-14,0,·,11,33*,-3,-10
CCCC(=O)Nc1ccc2c(c1)C(=O)N(C)C[C@@H](OC)[C@H](C)CN(C(=O)CN(C)C)[C@@H](C)CO2,·,·,·,16,·,·,·,·
O=C(O)[C@@H]1[C@@H](CO)[C@@H]2Cn3c(ccc(-c4ccccc4)c3=O)[C@@H]2N1CCc1ccccc1,·,·,·,7,·,·,·,·
Nc1cccc(-c2nc3ccc(N)cc3s2)c1,78*,13,0,·,12,20*,66*,53*
N#CCCSc1ncnc2c1oc1ccccc12,-22,-7,0,·,3,26*,-11,-20
Cc1nnc(N2C(=O)C(=O)/C(=C(\O)c3ccc4c(c3)CC(C)O4)C2c2ccccc2)s1 (configuration not stated),35,57*,0,0,-6,26*,17*,26*
C[C@H](NC(=O)C[C@@H]1CC[C@H]2[C@H](COc3ccc(NS(=O)(=O)c4ccc(Cl)cc4)cc3C(=O)N2C)O1)c1ccccc1,·,·,·,3,·,·,·,·
Cc1nn(-c2ccccc2)c(N2CCCC2)c1/C=N/NC(=O)c1ccccc1O,13,-9,0,12,10,3,·,·
N/C(=N\OC(=O)c1ccccc1Cl)c1ccccn1,102*,70*,0,95*,65*,73*,68*,89*
O=C(Nc1cccnc1)c1cc(-c2ccccc2)on1,19,-13,0,·,3,5,·,·
Oc1ccc(Br)cc1-c1nc2cnccn2c1NC1CCCCC1,28,6,0,19,-20,-1,·,·
CC(C)CC#Cc1ccc2c(c1)O[C@H](CN(C)CC1CCOCC1)[C@H](C)CN([C@H](C)CO)S2(=O)=O,·,·,·,6,·,·,·,·
CC(=O)n1c2c(c3ccccc31)OC(N)=C(C#N)C2c1ccc(C(C)C)cc1 (configuration not stated),89*,79*,0,18,-13,20*,10,24*
Cc1ccc(S(=O)(=O)Nc2ccc3c(c2)C(=O)N([C@@H](C)CO)C[C@H](C)[C@H](CN(C)C(=O)c2ccncc2)OCCCC[C@@H](C)O3)cc1,·,·,·,-11,·,·,·,·
SMILES,TWEAK Fn14 block,TROY NFkB inh,aDG glyco up,LGR2 inh,EBV LMP1 NFkB,HSP90 refold inh,HSP90 confirm,luciferase ctr
Cc1c(NC(=O)c2ccc(NC(=O)C3CC3)cc2)cccc1C(=O)O,18,11,0,19,6,24*,20*,-16
CC(=O)N(C)c1ccc(N=Nc2c(C)[nH]n(C(N)=S)c2=O)cc1,44,29,0,2,-8,20*,9,-15
S=C(c1ccc(N2CCCC2)c(Br)c1)N1CCCCC1,31,-17,0,-12,-3,22*,0,-18
Cc1cc(O)c(S(=O)(=O)c2ccccc2)c(C)c1NS(=O)(=O)c1ccccc1,3,-30,0,-11,-13,18*,21*,-8
COc1ccc(NC(=S)NNc2ccc(C(=O)O)cc2)cc1,58*,19,0,13,-10,21*,42*,38*
COc1cccc(S(=O)(=O)N2C[C@H](O)COC[C@H]3O[C@H](CC(=O)NCCCN4CCOCC4)CC[C@@H]32)c1,·,·,·,-1,·,·,·,·
NC(=O)NC(=O)C(Nc1ccc(N2CCCCC2)cc1)c1ccccc1 (configuration not stated),37,44,0,-30,-3,23*,10,6
O=C(C1CC1)N1CC2(C1)[C@H](c1ccccc1)[C@H](CO)N2Cc1cncnc1,·,·,·,9,·,·,·,·
O=C(N/N=C\c1ccc(-c2ccccc2[N+](=O)[O-])o1)C1COc2cc3ccccc3cc2O1 (configuration not stated),13,16,0,-4,-5,22*,15,-4
COc1cccc(-c2nc(-c3ccccn3)no2)c1,·,·,·,·,·,69*,86*,78*
Cc1cc(C(=O)Nc2cnc3ccccc3c2)ccc1[N+](=O)[O-],-22,-52,0,-19,-19,-4,·,·
Cc1ccc(S(=O)(=O)Nc2ccc3c(c2)C(=O)N([C@@H](C)CO)C[C@H](C)[C@H](CN(C)Cc2ccc(C(=O)O)cc2)OCCCC[C@@H](C)O3)cc1,·,·,·,-4,·,·,·,·
CN1C(=O)c2cc(NC(=O)C3CCOCC3)ccc2OC[C@H]2O[C@H](CC(=O)NCC3CCCCC3)CC[C@H]21,·,·,·,22,·,·,·,·
O=C(Nc1nc2ccccc2[nH]1)c1cccc(F)c1,36,11,0,-24,0,26*,30*,12*
COc1ccccc1-c1ccc2c(c1)O[C@@H](CN(C)CC1CC1)[C@H](C)CN([C@@H](C)CO)S2(=O)=O,·,·,·,1,·,·,·,·
Cc1cc(C)nc(NC(=O)c2ccc(Br)cc2)n1,8,-1,0,-13,-7,-1,·,·
CC(=O)Nc1ccc2c(c1)C(=O)N(C)[C@H]1CC[C@H](CC(=O)NCc3ccccc3)O[C@@H]1CO2,·,·,·,3,·,·,·,·
